FBW7 activator – activators of human E3 ligase FBW7. Q969H0. AlphaScreen FBW7–phospho-cyclin E peptide binding, activator screen. normalized activity (activation), % at 26.1 µM. 0.13% of 650,000 active. AID 1259310; in the data active = normalized activity above about 1.9%;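 also: purified mutant Fbw7 with reduced substrate affinity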
Target sequence (Q969H0 whole entry, looked up): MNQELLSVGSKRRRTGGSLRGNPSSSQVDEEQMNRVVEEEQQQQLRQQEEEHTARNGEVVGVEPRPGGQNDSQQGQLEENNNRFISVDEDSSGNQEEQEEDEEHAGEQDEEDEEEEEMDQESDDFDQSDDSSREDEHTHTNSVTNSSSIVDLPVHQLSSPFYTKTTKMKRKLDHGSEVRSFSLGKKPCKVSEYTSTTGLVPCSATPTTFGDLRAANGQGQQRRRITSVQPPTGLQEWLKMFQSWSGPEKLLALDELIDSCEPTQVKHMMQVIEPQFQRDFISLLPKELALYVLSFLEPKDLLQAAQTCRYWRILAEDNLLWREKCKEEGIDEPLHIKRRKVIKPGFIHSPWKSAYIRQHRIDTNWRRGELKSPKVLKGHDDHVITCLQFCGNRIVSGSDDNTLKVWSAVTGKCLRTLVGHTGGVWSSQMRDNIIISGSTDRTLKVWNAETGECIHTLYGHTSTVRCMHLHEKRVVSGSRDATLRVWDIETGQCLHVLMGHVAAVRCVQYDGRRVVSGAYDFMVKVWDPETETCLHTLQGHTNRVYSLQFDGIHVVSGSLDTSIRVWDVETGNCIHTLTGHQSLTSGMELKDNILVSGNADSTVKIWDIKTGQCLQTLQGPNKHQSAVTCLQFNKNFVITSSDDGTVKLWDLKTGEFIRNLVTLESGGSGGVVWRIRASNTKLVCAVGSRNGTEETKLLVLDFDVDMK
GPR151 activ – activators of human GPR151. PathHunter beta-arrestin GPR151 cells, luminescence. Q8TDV0. activation, % at 11.2 µM. 1% of 650,000 active; in the data active = activation above about 4.9%
TEAD-YAP inh – TEAD-YAP interaction inhibition | 1.4% of 640,000 active | HEK-TIYL cells, TEAD-Gal4/YAP UAS-luciferase luminescence | inhibition, % at 9.12 µM; in the data active = inhibition above about 32%
MITF inh – inhibitors of human MITF; AID 1259374; AlphaScreen MITF homodimerization, bead proximity signal; inhibition, % at 2.6 µM; 0.91% of 650,000 active; in the data active = inhibition above about 50%
GPR151 conf act – confirmation of human GPR151 activators | 6,700 tested, under 10 active | shares compounds with GPR151 activ | activation, % at 11.2 µM | GPR151 PathHunter beta-arrestin cells, luminescence, 90 min; % of EA-reagent control over plate median;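 active = mean percent activation across replicates above the confirmation screen cutoff of 4.91%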
GPR119 counter – activates human GPR119 in a GPR151 counter-screen | shares compounds with GPR151 activ | GPR119 PathHunter beta-arrestin cells, luminescence, 90 min; 0 = compound-well median, 100 = enzyme-acceptor control | activation, % at 11.2 µM | 0.3% of 6,700 active | AID 1508611;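 active = mean percent activation in the counterscreen above 29.09%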;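 also: counterscreen on off-target GPR119 to flag nonselective hits from the GPR151 activator screen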
Of the large screens only hits and unclear results are named; the others gave an inactive call (follow-up assays come after a bar, where shown); ! = a repeat was not active. The list is not random: actives were taken first. Their share in the collection is about 3.4%.

CC(C)CNC(=O)NC(=O)COC(=O)c1ccccc1N=Nc1ccc(O)cc1	GPR151 activ 5.9 | GPR151 conf act inactive | GPR119 counter inactive
COc1ccc(OC)c(C(=O)c2oc3ccc(Cl)cc3c2N)c1	GPR151 activ 6.3, TEAD-YAP inh 50 | GPR151 conf act inactive | GPR119 counter inactive
O=C(Nc1ncc(C(O)(C(F)(F)F)C(F)(F)F)s1)c1ccccc1Cl	GPR151 activ 6.6 | GPR151 conf act inactive | GPR119 counter inactive
CC1(C2CCN(C(=O)C(=O)c3ccccc3)CC2)NC(=O)N(C2Cc3ccccc3C2)C1=O (centres undefined)	GPR151 activ 5.2 | GPR151 conf act inactive | GPR119 counter inactive
CCOc1ccc(/C=C/C(=O)Nc2ccc(C(C)=O)cc2)cc1	none
Cc1sc2ncnc(NCCc3ccccc3)c2c1C	GPR151 activ 5.4 | GPR151 conf act inactive | GPR119 counter inactive
CCc1ccc(-c2nc3cc(NC(=O)c4cccc(C)c4)ccc3o2)cc1	GPR151 activ 8.2 | GPR151 conf act inactive | GPR119 counter inactive
N#Cc1c(NC(=O)c2cc3ccccc3oc2=O)sc2c1CCCCCC2	none
O=[N+]([O-])c1ccc(CSC2=NCCN2)cc1	GPR151 activ 7.2 | GPR151 conf act inactive | GPR119 counter inactive
CCOc1ccc(NC(=O)CNC(=O)c2nn(-c3ccc(OC)c(OC)c3)c(=O)c3ccccc23)cc1	none
Cc1ccc(NC(=O)c2ccc(CNc3c(N4CCOCC4)c(=O)c3=O)cc2)cc1F	GPR151 activ 5.0 | GPR151 conf act inactive | GPR119 counter inactive
CCNc1nc(NCC)n2c(SCC(=O)OCC)nnc2n1	GPR151 activ 26 | GPR151 conf act inactive | GPR119 counter inactive
O=c1nc2s/c(=C\c3ccc(-c4ccc(F)cc4F)o3)c(=O)n2c2sc3c(c12)CCCC3	GPR151 activ 5.0 | GPR151 conf act inactive | GPR119 counter inactive
COc1cc(CN2CCN(c3ccccc3Cl)CC2)cc2c1OCO2	GPR151 activ 5.5 | GPR151 conf act inactive | GPR119 counter inactive
CCC(=O)Nc1nc2c(s1)C(=O)CC(C)(C)C2	none
C#CCOC(=O)CCCNc1ccc([N+](=O)[O-])cc1[N+](=O)[O-]	GPR151 activ 5.6 | GPR151 conf act inactive | GPR119 counter inactive
CCOC(=O)c1c(N)c(C#N)cn1-c1ccccc1	GPR151 activ 8.6 | GPR151 conf act inactive | GPR119 counter inactive
COc1ccc(C(=O)NNC(=O)C(=O)N2CCCC2)cc1OC	GPR151 activ 5.6 | GPR151 conf act inactive | GPR119 counter inactive
COC(=O)CSc1cccc2cccnc12	none
CC1(C2CCN(C(=O)Cc3ccsc3)CC2)NC(=O)N(C2Cc3ccccc3C2)C1=O (centres undefined)	none
COc1ccc(NC(=O)CCC2CCCCC2)c([N+](=O)[O-])c1	GPR151 activ 6.5 | GPR151 conf act inactive | GPR119 counter inactive
COc1cccc(S(=O)(=O)N2CCC(c3nc(-c4cccs4)no3)CC2)c1	GPR151 activ 8.3 | GPR151 conf act inactive | GPR119 counter inactive
COc1ccc(-c2cc(C(F)(F)F)n3nc(C(=O)NCc4cccs4)cc3n2)cc1OC	GPR151 activ 7.2 | GPR151 conf act inactive | GPR119 counter inactive
Cc1ccc(C)c(OC2=NS(=O)(=O)c3cc([N+](=O)[O-])ccc32)c1	none
O=C1CC(CC(=O)N2CC3CCC2C3)(c2ccccc2)C(=O)N1Cc1ccncc1 (centres undefined)	none
O=C1c2ccccc2NC2(C(=O)N(Cc3cccc4ccccc34)c3ccccc32)N1c1ccccc1 (centres undefined)	GPR151 activ 7.0 | GPR151 conf act inactive | GPR119 counter inactive
CC1CCCCN1C(=O)CCc1nc(-c2ccc(Cl)cc2)no1 (centres undefined)	GPR151 activ 6.7 | GPR151 conf act inactive | GPR119 counter inactive
Nc1nnc(SCC(=O)OCC(=O)Nc2ncc(Br)s2)s1	none
CCOC(=O)c1cccc(NC(=O)COc2ccc(C(C)C)c(C)c2)c1	GPR151 activ 5.0 | GPR151 conf act inactive | GPR119 counter inactive
CC(=O)c1cccc(S(=O)(=O)NCc2ccco2)c1	none
Cc1ccc(CCC(=O)Nc2ccc(OC(F)(F)F)cc2)o1	none
C=CCNC(=O)c1cc(I)ccc1NC(=O)c1ccc(F)cc1	GPR151 activ 11 | GPR151 conf act inactive | GPR119 counter inactive
COc1ccc(-n2c(SCC(=O)Nc3ccc(Cl)cc3)nc(O)cc2=O)cc1	none
COc1cc(NC(=O)C2CCCCC2)c2ncccc2c1	GPR151 activ 5.3 | GPR151 conf act inactive | GPR119 counter inactive
NC[C@H]1O[C@H](O[C@H]2[C@H](O)[C@@H](O[C@H]3O[C@H](CO)[C@@H](O)[C@H](N)[C@H]3O)[C@H](N)C[C@@H]2N)[C@H](N)C[C@@H]1O	GPR151 activ 23.8! | GPR151 conf act inactive | GPR119 counter inactive
COc1ccc(-n2nnc3c(N4CCN(C(=O)Cc5ccc(Cl)cc5)CC4)ncnc32)cc1	GPR151 activ 5.5 | GPR151 conf act inactive | GPR119 counter inactive
COC(=O)c1ccc(Cl)c(NC(=O)c2ccccc2SC)c1	none
COc1cccc(CNC(=O)c2cc3ccc(-c4ccncc4)cc3[nH]2)c1	none
CC[C@H](Cn1nnn(-c2ccccc2)c1=O)NC(=O)c1n[nH]c(=O)c2ccccc12	none
O=C(CN1c2cccc3cccc(c23)S1(=O)=O)NC1CCS(=O)(=O)C1 (centres undefined)	none
CCOC(=O)C1CCCN(Cc2ccc(OC)c(OC)c2OC)C1 (centres undefined)	none
CCOc1ccc(-n2c(C)nc3cc(C(=O)NCc4ccc(C)cc4)ccc32)cc1	GPR151 activ 5.3 | GPR151 conf act inactive | GPR119 counter inactive
O=C(Nc1ccc2[nH]ncc2c1)c1ccc(O[C@H]2CCNC2)nc1	none
CCCCCOC(=O)C1=C(C)NC2=C(C(=O)CCC2)C1c1cc(Br)c(O)c(OCC)c1 (centres undefined)	GPR151 activ 5.5 | GPR151 conf act inactive | GPR119 counter inactive
COc1ccc(CCNC(=O)c2cncc(Nc3ncccn3)c2)cc1	GPR151 activ 6.9 | GPR151 conf act inactive | GPR119 counter inactive
C=CCn1c(=O)/c(=C\C=C2\C=CN(CC)c3ccccc32)s/c1=C\c1sc(-c2ccccc2)c(-c2ccccc2)[n+]1CC	none
COc1cccc(C(=O)Nc2c3c(nn2-c2ccc(Oc4ccccc4)cc2)CSC3)c1	none
O=C1Nc2cc(C(=O)N3CCN(c4cccc(Cl)c4)CC3)ccc2Sc2ccccc21	none
COc1ccc(-c2noc(N3CCC(C(=O)NCc4ccc5c(c4)OCO5)CC3)n2)cc1	GPR151 activ 7.9 | GPR151 conf act inactive | GPR119 counter inactive
Cc1ccccc1Nc1nc(N)nc(COc2ccc([N+](=O)[O-])cc2Cl)n1	GPR151 activ 5.7 | GPR151 conf act inactive | GPR119 counter inactive
CC(C)C1=CC(=Nc2ccc(S(N)(=O)=O)cc2)C=C(C(C)C)C1=O	GPR151 activ 14 | GPR151 conf act inactive | GPR119 counter inactive
C=CCc1cc(OC)ccc1OCCCNCCN	none
